Common to all, as to test: DAPPL (digital affinity profiling via proximity ligation, sequencing); 10 mM Tris-HCl pH 7.5, 50 mM NaCl, 1 mM DTT, 4% glycerol, room temperature, 30 min; GST-TFs on glutathione beads, 16-mer random dsDNA library, 0.1% formaldehyde crosslink after washing; high values mean tight binding
One test concerns the target T1, FEV (Homo sapiens, UniProt Q99581 1-238).
T1 sequence: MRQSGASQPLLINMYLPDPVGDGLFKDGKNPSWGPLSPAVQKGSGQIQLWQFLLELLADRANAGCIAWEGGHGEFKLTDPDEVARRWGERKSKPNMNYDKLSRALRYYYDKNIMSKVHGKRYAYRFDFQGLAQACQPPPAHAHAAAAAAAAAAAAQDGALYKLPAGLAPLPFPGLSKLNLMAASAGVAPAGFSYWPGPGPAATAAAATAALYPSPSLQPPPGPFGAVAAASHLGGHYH
The following applies: protein: recombinant; tags: N-terminal GST; dsDNA, one strand shown. The essentials: (§1)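 Yeast served to express human transcription factors as GST fusions, which were then captured on glutathione beads and labelled with DNA barcodes. Pooled with a tag-only sample, they were incubated with 200 nmole of a 16-mer random double-stranded DNA library for 30 min at room temperature in Tris/NaCl/DTT/glycerol buffer, washed, crosslinked with 0.1% formaldehyde, ligated by proximity, amplified by PCR and sequenced. Dividing each hexamer's read frequency for a factor by its frequency for the tag-only sample gives the binding signal.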

Another test addresses ETV5 (Homo sapiens, UniProt P41161 1-510). The following applies: protein: recombinant; tags: N-terminal GST; dsDNA, one strand shown. In short, it runs like this:
as §1

A further test concerns the target HSF1 (Homo sapiens, UniProt Q00613 1-529). To be noted: protein: recombinant; tags: N-terminal GST; chain copies: 3; dsDNA, one strand shown. The essentials: as §1
The target of the next test is T2, SPIC (Homo sapiens, UniProt Q8N5J4 1-248).
T2 sequence: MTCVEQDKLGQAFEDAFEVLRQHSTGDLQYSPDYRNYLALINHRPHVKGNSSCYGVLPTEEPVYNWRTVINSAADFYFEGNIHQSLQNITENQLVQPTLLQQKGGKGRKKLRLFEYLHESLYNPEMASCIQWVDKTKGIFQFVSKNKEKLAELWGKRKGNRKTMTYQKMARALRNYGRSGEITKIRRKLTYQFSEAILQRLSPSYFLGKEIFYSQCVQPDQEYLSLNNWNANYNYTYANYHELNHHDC
The following applies: protein: recombinant; tags: N-terminal GST; dsDNA, one strand shown. The essentials: as §1

The target in the next test is ELF4 (Homo sapiens, UniProt Q99607 1-663). To be noted: protein: recombinant; tags: N-terminal GST; dsDNA, one strand shown. In short, it runs like this: as §1
ELF4, sequence (Q99607 whole entry): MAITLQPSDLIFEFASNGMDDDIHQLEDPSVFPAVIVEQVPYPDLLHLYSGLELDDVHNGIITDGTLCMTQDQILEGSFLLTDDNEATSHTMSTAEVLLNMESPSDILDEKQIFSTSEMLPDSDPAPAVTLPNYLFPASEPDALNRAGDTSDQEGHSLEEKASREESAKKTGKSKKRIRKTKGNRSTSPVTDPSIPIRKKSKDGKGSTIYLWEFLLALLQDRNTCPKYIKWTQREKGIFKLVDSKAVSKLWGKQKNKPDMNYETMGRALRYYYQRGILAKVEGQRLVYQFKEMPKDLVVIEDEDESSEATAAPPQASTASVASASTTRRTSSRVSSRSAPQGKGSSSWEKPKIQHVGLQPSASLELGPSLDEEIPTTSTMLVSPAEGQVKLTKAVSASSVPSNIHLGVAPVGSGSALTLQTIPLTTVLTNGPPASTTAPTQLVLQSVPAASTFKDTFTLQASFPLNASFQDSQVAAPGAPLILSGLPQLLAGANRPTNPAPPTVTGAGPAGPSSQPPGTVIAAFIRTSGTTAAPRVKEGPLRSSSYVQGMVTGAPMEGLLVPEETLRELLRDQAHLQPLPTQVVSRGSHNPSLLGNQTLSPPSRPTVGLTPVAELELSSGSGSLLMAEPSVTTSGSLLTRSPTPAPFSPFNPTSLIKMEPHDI
The next test deals with T3, ELK4 (Homo sapiens, UniProt P28324-2 1-405).
T3 sequence: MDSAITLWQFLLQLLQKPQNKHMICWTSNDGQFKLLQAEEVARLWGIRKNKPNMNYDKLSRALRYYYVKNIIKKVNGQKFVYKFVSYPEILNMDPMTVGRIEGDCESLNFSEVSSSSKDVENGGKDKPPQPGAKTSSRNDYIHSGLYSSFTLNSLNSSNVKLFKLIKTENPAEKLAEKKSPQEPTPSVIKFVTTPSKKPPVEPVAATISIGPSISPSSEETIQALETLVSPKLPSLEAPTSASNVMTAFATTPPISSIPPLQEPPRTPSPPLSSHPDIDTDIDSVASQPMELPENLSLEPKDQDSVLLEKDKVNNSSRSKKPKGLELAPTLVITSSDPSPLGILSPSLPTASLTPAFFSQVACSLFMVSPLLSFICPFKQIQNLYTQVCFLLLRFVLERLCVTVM
To be noted: protein: recombinant; tags: N-terminal GST; dsDNA, one strand shown. In short, it runs like this: as §1

In a further test the target is T4, ETV2 (Homo sapiens, UniProt O00321 1-342).
T4 sequence: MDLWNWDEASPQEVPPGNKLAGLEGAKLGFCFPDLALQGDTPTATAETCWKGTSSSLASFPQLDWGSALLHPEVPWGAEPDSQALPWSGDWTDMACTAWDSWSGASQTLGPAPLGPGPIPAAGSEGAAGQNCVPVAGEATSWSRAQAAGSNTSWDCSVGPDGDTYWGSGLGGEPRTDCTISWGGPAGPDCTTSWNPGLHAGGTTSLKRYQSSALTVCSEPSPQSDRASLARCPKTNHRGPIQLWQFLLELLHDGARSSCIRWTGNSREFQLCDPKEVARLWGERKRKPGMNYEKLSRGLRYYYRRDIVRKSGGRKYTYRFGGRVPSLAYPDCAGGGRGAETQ
The following applies: protein: recombinant; tags: N-terminal GST; dsDNA, one strand shown. In short, it runs like this:
as §1

A further test concerns the target T5, ELF3 (Homo sapiens, UniProt P78545 1-371).
T5 sequence: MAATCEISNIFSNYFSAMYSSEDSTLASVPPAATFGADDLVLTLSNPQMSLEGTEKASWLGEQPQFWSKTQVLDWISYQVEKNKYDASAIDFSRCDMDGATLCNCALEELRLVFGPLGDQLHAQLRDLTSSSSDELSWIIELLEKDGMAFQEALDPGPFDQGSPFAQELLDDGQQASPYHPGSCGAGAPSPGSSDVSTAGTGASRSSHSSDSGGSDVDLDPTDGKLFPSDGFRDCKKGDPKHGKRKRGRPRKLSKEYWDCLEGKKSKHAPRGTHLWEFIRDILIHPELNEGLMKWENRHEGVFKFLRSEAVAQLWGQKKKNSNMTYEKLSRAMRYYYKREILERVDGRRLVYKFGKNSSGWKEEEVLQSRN
The following applies: protein: recombinant; tags: N-terminal GST; dsDNA, one strand shown. The essentials: as §1

The target of a further test is CRX (Homo sapiens, UniProt O43186 1-299). The following applies: protein: recombinant; tags: N-terminal GST; dsDNA, one strand shown. In short, it runs like this:
as §1

Another test has as its target ETV1 (Homo sapiens, UniProt P50549 1-477). The following applies: protein: recombinant; tags: N-terminal GST; dsDNA, one strand shown. In short, it runs like this: as §1

ETV5, sequence (P41161 whole entry): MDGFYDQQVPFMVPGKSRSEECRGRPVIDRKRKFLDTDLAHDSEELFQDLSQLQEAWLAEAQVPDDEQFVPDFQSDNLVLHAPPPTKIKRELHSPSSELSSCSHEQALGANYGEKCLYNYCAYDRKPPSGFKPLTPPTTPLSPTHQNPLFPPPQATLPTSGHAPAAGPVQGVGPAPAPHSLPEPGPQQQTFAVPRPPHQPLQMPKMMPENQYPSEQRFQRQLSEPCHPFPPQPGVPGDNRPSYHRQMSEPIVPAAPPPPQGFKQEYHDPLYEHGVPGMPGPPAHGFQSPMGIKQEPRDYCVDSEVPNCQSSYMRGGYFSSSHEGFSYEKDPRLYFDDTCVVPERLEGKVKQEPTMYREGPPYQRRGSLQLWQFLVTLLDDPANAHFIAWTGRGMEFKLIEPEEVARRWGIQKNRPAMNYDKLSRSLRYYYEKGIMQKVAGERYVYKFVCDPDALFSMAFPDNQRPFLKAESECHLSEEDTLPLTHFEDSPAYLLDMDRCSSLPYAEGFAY
CRX, sequence (O43186 whole entry): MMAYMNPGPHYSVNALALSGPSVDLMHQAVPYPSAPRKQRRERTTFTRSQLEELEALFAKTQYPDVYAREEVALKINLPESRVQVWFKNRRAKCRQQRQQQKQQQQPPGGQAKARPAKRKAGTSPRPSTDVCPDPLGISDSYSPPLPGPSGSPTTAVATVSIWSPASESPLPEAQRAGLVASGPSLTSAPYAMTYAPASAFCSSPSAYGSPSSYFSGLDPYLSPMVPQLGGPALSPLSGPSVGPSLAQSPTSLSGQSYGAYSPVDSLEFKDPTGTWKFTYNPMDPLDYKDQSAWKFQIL
ETV1, sequence (P50549 whole entry): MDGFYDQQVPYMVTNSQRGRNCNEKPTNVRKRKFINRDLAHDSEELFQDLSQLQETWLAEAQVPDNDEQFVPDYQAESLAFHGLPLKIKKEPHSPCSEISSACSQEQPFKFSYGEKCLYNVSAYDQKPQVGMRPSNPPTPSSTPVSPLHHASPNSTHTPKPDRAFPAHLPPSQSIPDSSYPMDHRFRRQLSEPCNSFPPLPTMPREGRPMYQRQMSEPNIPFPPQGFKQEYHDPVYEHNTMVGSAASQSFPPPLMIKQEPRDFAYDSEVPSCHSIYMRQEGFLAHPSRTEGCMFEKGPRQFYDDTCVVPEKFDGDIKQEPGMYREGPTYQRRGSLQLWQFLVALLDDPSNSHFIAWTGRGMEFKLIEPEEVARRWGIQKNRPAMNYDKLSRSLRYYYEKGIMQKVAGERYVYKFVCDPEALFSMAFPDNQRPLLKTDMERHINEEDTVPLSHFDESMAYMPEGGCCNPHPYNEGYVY
HSF1, sequence (Q00613 whole entry): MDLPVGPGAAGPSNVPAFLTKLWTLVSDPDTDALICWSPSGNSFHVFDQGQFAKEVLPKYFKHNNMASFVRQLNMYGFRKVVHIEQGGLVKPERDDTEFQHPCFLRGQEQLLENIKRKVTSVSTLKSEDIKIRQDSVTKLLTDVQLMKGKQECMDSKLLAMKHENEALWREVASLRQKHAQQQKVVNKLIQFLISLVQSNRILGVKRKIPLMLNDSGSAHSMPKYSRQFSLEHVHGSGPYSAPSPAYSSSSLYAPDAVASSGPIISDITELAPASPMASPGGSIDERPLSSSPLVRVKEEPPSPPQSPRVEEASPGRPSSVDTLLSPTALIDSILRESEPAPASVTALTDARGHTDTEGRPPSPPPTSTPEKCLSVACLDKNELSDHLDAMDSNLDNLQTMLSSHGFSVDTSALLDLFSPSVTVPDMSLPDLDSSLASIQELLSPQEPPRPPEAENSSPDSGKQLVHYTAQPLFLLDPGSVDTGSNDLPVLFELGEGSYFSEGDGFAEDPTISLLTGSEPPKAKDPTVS

With ATGTAT, the binding signal was 1.31 fold enrichment (6-mer frequency, TF over GST control) in the test with FEV; 1.33 fold enrichment (6-mer frequency, TF over GST control) with ETV5; 1.18 fold enrichment (6-mer frequency, TF over GST control) with HSF1; 1.25 fold enrichment (6-mer frequency, TF over GST control) with SPIC; 1.43 fold enrichment (6-mer frequency, TF over GST control) in the test with ELF4; 1.57 fold enrichment (6-mer frequency, TF over GST control) in the test with ELK4. The binding signal in the test with ETV2 was 1.3 fold enrichment (6-mer frequency, TF over GST control); with ELF3 it was 1.35 fold enrichment (6-mer frequency, TF over GST control); with CRX, 1.24 fold enrichment (6-mer frequency, TF over GST control); with ETV1, 1.42 fold enrichment (6-mer frequency, TF over GST control).

For TACACA, the binding signal in the test with FEV was 1.21 fold enrichment (6-mer frequency, TF over GST control); with ETV5, 1.2 fold enrichment (6-mer frequency, TF over GST control); in the test with HSF1, 1.05 fold enrichment (6-mer frequency, TF over GST control); with SPIC, 1.35 fold enrichment (6-mer frequency, TF over GST control); with ELF4 it was 1.2 fold enrichment (6-mer frequency, TF over GST control); with ELK4 it was 1.26 fold enrichment (6-mer frequency, TF over GST control). Further, the binding signal was 1.12 fold enrichment (6-mer frequency, TF over GST control) in the test with ETV2; 1.22 fold enrichment (6-mer frequency, TF over GST control) with ELF3; 1.09 fold enrichment (6-mer frequency, TF over GST control) with CRX; 1.2 fold enrichment (6-mer frequency, TF over GST control) with ETV1.

For the sequence GGTTTA, the binding signal in the test with FEV is 1.05 fold enrichment (6-mer frequency, TF over GST control); with ETV5 it was 1.06 fold enrichment (6-mer frequency, TF over GST control); with HSF1 it was 1.29 fold enrichment (6-mer frequency, TF over GST control); with SPIC it was 1.13 fold enrichment (6-mer frequency, TF over GST control); with ELF4 it was 1.06 fold enrichment (6-mer frequency, TF over GST control); with ELK4, 1.13 fold enrichment (6-mer frequency, TF over GST control). Also, the binding signal is 1.15 fold enrichment (6-mer frequency, TF over GST control) with ETV2; 1.13 fold enrichment (6-mer frequency, TF over GST control) in the test with ELF3; 1.66 fold enrichment (6-mer frequency, TF over GST control) with CRX; 1.05 fold enrichment (6-mer frequency, TF over GST control) with ETV1.

For the sequence TACCTG, the binding signal is 1.11 fold enrichment (6-mer frequency, TF over GST control) in the test with FEV; 1.19 fold enrichment (6-mer frequency, TF over GST control) with ETV5; 1.04 fold enrichment (6-mer frequency, TF over GST control) with HSF1; 1.04 fold enrichment (6-mer frequency, TF over GST control) with SPIC; 1.14 fold enrichment (6-mer frequency, TF over GST control) in the test with ELF4; 1.07 fold enrichment (6-mer frequency, TF over GST control) in the test with ELK4. The binding signal with ETV2 was 1.14 fold enrichment (6-mer frequency, TF over GST control); in the test with ELF3, 1.15 fold enrichment (6-mer frequency, TF over GST control); with CRX, 1.11 fold enrichment (6-mer frequency, TF over GST control); with ETV1, 1.27 fold enrichment (6-mer frequency, TF over GST control).

As for GCTGCT, the binding signal in the test with FEV was 1.27 fold enrichment (6-mer frequency, TF over GST control); in the test with ETV5, 1.25 fold enrichment (6-mer frequency, TF over GST control); in the test with HSF1 it was 1.13 fold enrichment (6-mer frequency, TF over GST control); in the test with SPIC it was 1.5 fold enrichment (6-mer frequency, TF over GST control); with ELF4, 1.29 fold enrichment (6-mer frequency, TF over GST control); with ELK4, 1.36 fold enrichment (6-mer frequency, TF over GST control). Also, the binding signal with ETV2 was 1.25 fold enrichment (6-mer frequency, TF over GST control); in the test with ELF3 it was 1.37 fold enrichment (6-mer frequency, TF over GST control); with CRX, 1.27 fold enrichment (6-mer frequency, TF over GST control); in the test with ETV1, 1.42 fold enrichment (6-mer frequency, TF over GST control).

With TTTCAA, the binding signal with FEV was 1.34 fold enrichment (6-mer frequency, TF over GST control); with ETV5, 1.29 fold enrichment (6-mer frequency, TF over GST control); in the test with HSF1, 1.23 fold enrichment (6-mer frequency, TF over GST control); in the test with SPIC, 1.33 fold enrichment (6-mer frequency, TF over GST control); in the test with ELF4, 1.34 fold enrichment (6-mer frequency, TF over GST control); with ELK4, 1.29 fold enrichment (6-mer frequency, TF over GST control). In addition, the binding signal with ETV2 is 1.32 fold enrichment (6-mer frequency, TF over GST control); with ELF3 it was 1.33 fold enrichment (6-mer frequency, TF over GST control); with CRX, 1.34 fold enrichment (6-mer frequency, TF over GST control); with ETV1 it was 1.33 fold enrichment (6-mer frequency, TF over GST control).

As to CCGAAG, the binding signal with FEV was 1.04 fold enrichment (6-mer frequency, TF over GST control); with ETV5 it was 1.02 fold enrichment (6-mer frequency, TF over GST control); in the test with HSF1, 1.35 fold enrichment (6-mer frequency, TF over GST control); with SPIC, 1.23 fold enrichment (6-mer frequency, TF over GST control); in the test with ELF4 it was 1.05 fold enrichment (6-mer frequency, TF over GST control); with ELK4 it was 1.2 fold enrichment (6-mer frequency, TF over GST control). Further, the binding signal is 1.31 fold enrichment (6-mer frequency, TF over GST control) with ETV2; 1.02 fold enrichment (6-mer frequency, TF over GST control) with ELF3; 1.11 fold enrichment (6-mer frequency, TF over GST control) with CRX; 1.01 fold enrichment (6-mer frequency, TF over GST control) with ETV1.

Source of the values: paper PMC7862700, “An all-to-all approach to the identification of sequence-specific readers for epigenetic DNA modifications on cytosine”.
